Among the data in PubChem BioAssay (EPA / NIEHS) are outcome and AC50 values, retold here.

Read-out in experiment [1]: Macrophage colony-stimulating factor (MCSF), CSF1 (gene 1435)
In words: BSK_hDFCGF_MCSF: BioMAP Diversity Plus: hDFCGF Assay for Macrophage colony-stimulating factor (MCSF) Biomarker Activity (AID 2283060). Conditions: primary human foreskin fibroblasts; actives raise or lower the signal. The essentials:
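Human foreskin primary fibroblasts were treated with test chemical for 24 h, and M-CSF was then measured by ELISA. Data were fitted bidirectionally against DMSO as the negative control and activity baseline.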

The nature of experiment [2]: BSK_hDFCGF_SRB: Viability Assessment in the BioMAP Diversity Plus: hDFCGF Assay (AID 2283061).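 Note: cells exposed to compound for 24 h before the read.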 The settings on record: primary human foreskin fibroblasts. The essentials:
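Human foreskin primary fibroblasts were treated with compound and assessed 24 h after dosing. Total protein was measured by sulforhodamine B staining (0.1% SRB after 10% TCA fixation, 560 nm read) as a cytotoxicity marker, with bidirectional fitting against DMSO baseline.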

Read-out in experiment [3]: TIMP metallopeptidase inhibitor 1 (TIMP1), TIMP1 (gene 7076)
In words: BSK_hDFCGF_TIMP1: BioMAP Diversity Plus: hDFCGF Assay for TIMP metallopeptidase inhibitor 1 (TIMP1) Biomarker Activity (AID 2283062). The settings on record: primary human foreskin fibroblasts; actives raise or lower the signal. The procedure, abridged:
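Primary human foreskin fibroblasts in the hDFCGF system were dosed with compound for 24 h, then TIMP-1 was measured by ELISA. Activity was fitted bidirectionally relative to DMSO control; parallel SRB staining assessed cytotoxicity.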

Read-out in experiment [4]: Monokine induced gamma interferon (MIG), CXCL9 (gene 4283)
In words: BSK_hDFCGF_MIG: BioMAP Diversity Plus: hDFCGF Assay for Monokine induced gamma interferon (MIG) Biomarker Activity (AID 2283063). Conditions: primary human foreskin fibroblasts; actives raise or lower the signal. The essentials: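 ELISA read-out of MIG from primary human dermal fibroblasts 24 h post-dosing. Gain or loss of signal fitted bidirectionally, DMSO as baseline.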

Read-out in experiment [5]: Matrix Metallopeptidase 1 (MMP1), MMP1 (gene 4312)
In words: BSK_hDFCGF_MMP1: BioMAP Diversity Plus: hDFCGF Assay for Matrix Metallopeptidase 1 (MMP1) Biomarker Activity (AID 2283064). Conditions: primary human foreskin fibroblasts; actives raise or lower the signal. The procedure, abridged: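 hDFCGF primary fibroblasts (human foreskin); chemical added; 24 h; MMP1 by ELISA; bidirectional fit vs DMSO.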

Read-out in experiment [6]: Vascular cell adhesion molecule 1 (VCAM1), VCAM1 (gene 7412)
The experiment in a line: BSK_hDFCGF_VCAM1: BioMAP Diversity Plus: hDFCGF Assay for Vascular cell adhesion molecule 1 (VCAM1) Biomarker Activity (AID 2283065).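 For AC50: VCAM-1 protein level quantified by ELISA after 24 h chemical exposure.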 The settings on record: primary human foreskin fibroblasts; actives raise or lower the signal. The procedure, abridged: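 Primary human foreskin fibroblasts (hDFCGF system) were dosed with chemical and VCAM-1 was measured by ELISA 24 h later. Bidirectional curve fitting used DMSO as negative control and activity baseline.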

Read-out in experiment [7]: Plasminogen activator inhibitor-1 (PAI1), SERPINE1 (gene 5054)
In words: BSK_hDFCGF_PAI1: BioMAP Diversity Plus: hDFCGF Assay for Plasminogen activator inhibitor-1 (PAI1) Biomarker Activity (AID 2283066). Conditions: primary human foreskin fibroblasts; actives raise or lower the signal. The procedure, abridged:
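Human foreskin fibroblasts in the hDFCGF system were dosed with compound for 24 h; PAI-1 was quantified by ELISA. Bidirectional curve fitting used DMSO as negative control and baseline.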

Read-out in experiment [8]: Intercellular Adhesion Molecule 1 (ICAM1), ICAM1 (gene 3383)
The experiment in a line: BSK_KF3CT_ICAM1: BioMAP Diversity Plus: KF3CT Assay for Intercellular Adhesion Molecule 1 (ICAM1) Biomarker Activity (AID 2283067). Conditions: primary human keratinocytes with fibroblasts; actives raise or lower the signal. The essentials:
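Human keratinocyte plus foreskin fibroblast primary co-culture was exposed to chemical for 24 h. ICAM-1 was then quantified by ELISA, and the data were fit bidirectionally against DMSO as the negative control and baseline.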

Read-out in experiment [9]: Interferon-gamma inducible Protein 10 (IP10), CXCL10 (gene 3627)
The experiment in a line: BSK_KF3CT_IP10: BioMAP Diversity Plus: KF3CT Assay for Interferon-gamma inducible Protein 10 (IP10) Biomarker Activity (AID 2283068). The settings on record: primary human keratinocytes with fibroblasts; actives raise or lower the signal. The essentials:
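ELISA read-out of IP-10 after 24 h chemical dosing of human skin primary co-culture (keratinocytes, foreskin fibroblasts). Gain or loss of signal relative to DMSO, bidirectional curve fit.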

A short description of experiment [10]: BSK_KF3CT_SRB: Viability Assessment in the BioMAP Diversity Plus: KF3CT Assay (AID 2283069).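 Note: fitted for both signal gain and loss against DMSO baseline.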 The settings on record: primary human keratinocytes with fibroblasts. The procedure, abridged: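 Keratinocytes co-cultured with foreskin fibroblasts (human primary); chemical added, 24 h; fix 10% TCA, stain 0.1% SRB, A560. Bidirectional fit vs DMSO.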
Read-out in experiment [11]: Interleukin-1 alpha (IL1a), IL1A (gene 3552)
The experiment in a line: BSK_KF3CT_IL1a: BioMAP Diversity Plus: KF3CT Assay for Interleukin-1 alpha (IL1a) Biomarker Activity (AID 2283070). The settings on record: primary human keratinocytes with fibroblasts; actives raise or lower the signal. The essentials: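 Chemicals were dosed onto co-cultured human keratinocytes and foreskin fibroblasts, IL-1a was quantified by ELISA at 24 h, and activity was fitted in both directions relative to DMSO controls.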

Read-out in experiment [12]: TIMP metallopeptidase inhibitor 2 (TIMP2), TIMP2 (gene 7077)
In words: BSK_KF3CT_TIMP2: BioMAP Diversity Plus: KF3CT Assay for TIMP metallopeptidase inhibitor 2 (TIMP2) Biomarker Activity (AID 2283071). The settings on record: primary human keratinocytes with fibroblasts; actives raise or lower the signal. The essentials: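 Human primary keratinocyte/foreskin fibroblast co-culture dosed with chemical and sampled at 24 h. TIMP-2 levels quantified by ELISA; bidirectional fitting against DMSO negative control as baseline.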

Read-out in experiment [13]: C-C motif chemokine 2 (Homo sapiens) (UniProt P13500)
In words: BSK_KF3CT_MCP1: BioMAP Diversity Plus: KF3CT Assay for Monocyte Chemoattractant Protein 1 (MCP1/CCL2) Biomarker Activity (AID 2283073). The settings on record: primary human keratinocytes with fibroblasts; actives raise or lower the signal. The essentials:
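Human keratinocyte plus foreskin fibroblast primary co-culture exposed to chemical for 24 h. MCP-1 levels measured by ELISA. Bidirectional curve fitting relative to DMSO negative control as baseline.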

Read-out in experiment [14]: Matrix Metallopeptidase 9 (MMP9), MMP9 (gene 4318)
The experiment in a line: BSK_KF3CT_MMP9: BioMAP Diversity Plus: KF3CT Assay for Matrix Metallopeptidase 9 (MMP9) Biomarker Activity (AID 2283074).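 For AC50: MMP9 protein level quantified by ELISA in the co-culture.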 Conditions: primary human keratinocytes with fibroblasts; actives raise or lower the signal. The procedure, abridged: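 Human keratinocyte/foreskin fibroblast co-culture; compound added; 24 h; MMP-9 by ELISA; bidirectional fit vs DMSO baseline.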

Read-out in experiment [15]: urokinase plasminogen activator (uPA), PLAU (gene 5328)
The experiment in a line: BSK_KF3CT_uPA: BioMAP Diversity Plus: KF3CT Assay for urokinase plasminogen activator (uPA) Biomarker Activity (AID 2283075). The settings on record: primary human keratinocytes with fibroblasts; actives raise or lower the signal. The procedure, abridged:
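ELISA readout of uPA, analyzed for signal gain or loss relative to DMSO, from a human primary keratinocyte–foreskin fibroblast co-culture measured 24 h after chemical treatment.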

Read-out in a further experiment: CD40, CD40 (gene 958)
The experiment in a line: BSK_LPS_CD40: BioMAP Diversity Plus: LPS Assay for CD40 Biomarker Activity (AID 2283076). Conditions: primary human HUVEC with PBMC; actives raise or lower the signal. The procedure, abridged:
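Primary human umbilical vein endothelial cells co-cultured with peripheral blood mononuclear cells, LPS-stimulated, were dosed with chemical and read 24 h later. CD40 levels were measured by ELISA and fitted bidirectionally against DMSO as negative control and baseline.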

Read-out in experiment [16]: E-selectin (Homo sapiens) (UniProt P16581)
The experiment in a line: BSK_LPS_Eselectin: BioMAP Diversity Plus: LPS Assay for Eselectin Biomarker Activity (AID 2283077). Conditions: primary human HUVEC with PBMC; actives raise or lower the signal. The essentials:
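Human umbilical vein endothelial cells co-cultured with peripheral blood mononuclear cells under LPS stimulation; E-selectin measured by ELISA 24 h after chemical dosing. Activity fitted bidirectionally against DMSO as negative control and baseline.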

Read-out in experiment [17]: Interleukin-8 (IL8), CXCL8 (gene 3576)
In words: BSK_LPS_IL8: BioMAP Diversity Plus: LPS Assay for Interleukin-8 (IL8) Biomarker Activity (AID 2283078). Conditions: primary human HUVEC with PBMC; actives raise or lower the signal. The procedure, abridged:
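Human umbilical vein endothelial cells co-cultured with PBMC were stimulated with LPS; IL-8 levels were measured by ELISA 24 h after chemical dosing. Activity was fitted bidirectionally against DMSO as negative control and baseline.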

Experiment [18] in a line: BSK_LPS_SRB: Viability Assessment in the BioMAP Diversity Plus: LPS Assay (AID 2283079).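 Note: total protein by sulforhodamine B absorbance as a cytotoxicity measure; measured one day after compound addition; fitted in both directions against DMSO so loss or gain of signal counts.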 The settings on record: primary human HUVEC with PBMC. The essentials: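 Human umbilical vein endothelial cells co-cultured with PBMC (LPS system) were dosed for 24 h. Total protein was stained with 0.1% sulforhodamine B after 10% TCA fixation, read at 560 nm, and fitted bidirectionally against DMSO baseline.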

Read-out in experiment [19]: Interleukin-1 alpha (IL1a), IL1A (gene 3552)
The experiment in a line: BSK_LPS_IL1a: BioMAP Diversity Plus: LPS Assay for Interleukin-1 alpha (IL1a) Biomarker Activity (AID 2283080). Conditions: primary human HUVEC with PBMC; actives raise or lower the signal. The procedure, abridged:
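Human umbilical vein endothelial cells co-cultured with peripheral blood mononuclear cells were LPS-stimulated and exposed to test chemicals for 24 h. IL-1 alpha was quantified by ELISA, with bidirectional curve fitting against DMSO as the negative control and baseline.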

Structures are written as SMILES. Values joined by “and” are separate entries in the source; they are usually repeats but may differ in a detail not shown here. Equal values may be shown once. Some compounds were tested as several samples or in several runs, with calls that do not always agree. Active and inactive are the calls of the source. Rule for the calls: active = hit-call score of the fitted dose curve at least 0.9, where 1 is the maximum; inactive = score below 0.9.

E-selectin (Homo sapiens), sequence (P16581 whole entry, looked up): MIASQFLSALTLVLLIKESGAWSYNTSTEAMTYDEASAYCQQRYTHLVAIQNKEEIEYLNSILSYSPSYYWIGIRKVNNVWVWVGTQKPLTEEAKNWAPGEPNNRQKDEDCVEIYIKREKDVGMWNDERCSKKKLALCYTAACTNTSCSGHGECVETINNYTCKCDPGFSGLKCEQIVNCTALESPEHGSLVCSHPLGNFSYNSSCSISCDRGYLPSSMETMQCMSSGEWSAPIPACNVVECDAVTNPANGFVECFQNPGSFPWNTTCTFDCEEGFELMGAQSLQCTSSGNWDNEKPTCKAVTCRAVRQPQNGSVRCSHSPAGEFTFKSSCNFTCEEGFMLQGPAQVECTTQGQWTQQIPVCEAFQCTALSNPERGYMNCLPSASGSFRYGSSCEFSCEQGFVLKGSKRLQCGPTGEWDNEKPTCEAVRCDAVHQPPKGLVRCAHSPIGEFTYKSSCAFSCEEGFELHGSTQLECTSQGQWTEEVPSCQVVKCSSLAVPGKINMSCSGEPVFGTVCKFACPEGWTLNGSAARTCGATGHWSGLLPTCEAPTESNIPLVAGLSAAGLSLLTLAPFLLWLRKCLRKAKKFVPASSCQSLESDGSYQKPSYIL

In the case of `CNS(=O)(=O)C(F)(F)C(F)(F)C(F)(F)C(F)(F)C(F)(F)C(F)(F)C(F)(F)C(F)(F)F`, the result in experiment [1], in experiment [2], in experiment [3], in experiment [4], in experiment [5] and in [7] was inactive. Also, the result in experiment [8], in experiment [9], in experiment [10], in experiment [11], in [12] and in experiment [13] was inactive. The outcome was “inactive” in experiment [14]; “inactive” in experiment [15]; “inactive” with CD40, CD40 (gene 958); “inactive” in [16]; “inactive” in experiment [17]; “inactive” in [18]. Further, in [19], the outcome was inactive. Moreover, the concentration at half-maximal activity (AC50) in experiment [6] was 800 nM (active) and 1.94 µM (active); in experiment [14], 20.4 µM (active); in experiment [18], 22.5 µM (active); in experiment [19], 5.38 µM (active).

On to `Nc1cc([N+](=O)[O-])cc(Cl)c1O`, for which the outcome in [1], in experiment [2], in [3], in experiment [4], in [5] and in experiment [6] was inactive. Further, the outcome in experiment [7], in experiment [8], in [9], in experiment [10], in experiment [11] and in [12] was inactive. In addition, the outcome was “inactive” in experiment [13]; “inactive” in [14]; “inactive” in [15]; “inactive” with CD40, CD40 (gene 958); “inactive” in experiment [16]; “inactive” in experiment [17]. The outcome in [18] and in [19] was inactive.

Broadly, the AC50 is the concentration at which the activity in the assay is half-maximal.
